Measured values from PubChem BioAssay (Tox21).
Records with an inconclusive call do not appear. Values without a mark were called inactive. Calls follow the shape of the dose curve; as a rule, active = well fitted activation curve with a large enough effect in the repeat runs; inconclusive = weak or mixed curves; inactive = flat fitted curve, though single readings scatter.

Assay: Caspase-3/7 induction in HepG2 cells by small molecules, qHTS assay (AID 1346978); also: nearly all actives have a fitted effect of over 15% in size
Settings: HepG2 caspase-3/7 activation, Caspase-Glo luminescence, 17 h; series mostly up to 92.4 µM; caspase activation: at the top concentration
Excerpt: National Center for Advancing Translational Sciences [NCATS] NIH Chemical Genomics Center [NCGC] U.S. Environmental Protection Agency [EPA] National Institutes of Environmental Health Sciences [NIEHS] National Toxicology Program [NTP] Assay overview: Apoptosis is a process of programmed cell death and plays a central role in the development of multicellular organisms. It is a highly regulated process and induces cell death by activating caspases, which are the members of cysteine aspartic acid-specific protease (caspase) family. Caspases involved in apoptosis are classified by their mechanism of action as initiator caspases (caspase-2, -8, -9 and -10) and executioner caspases (caspase-3, -6, and -7). Inhibition of apoptosis results in number of cancers, autoimmune diseases, inflammatory diseases and viral infection. To identify small molecule compounds that induce apoptosis, a homogeneous, luminescent Caspase-Glo 3/7 assay was used. Wild type HepG2 cells were used to screen Tox21 libraries for identifying caspase-3/7 activity inducers.
Assay Protocol Summary: HepG2 cells were dispensed at 2,000 per well in 5uL of culture medium into white solid bottom 1536-well plates (Corning Life Sciences, Corning, NY) using a Multidrop Combi (Thermo Scientific, Waltham, MA) dispenser. The assay plates were incubated at 37 C and 5% CO2 for 5hr, and then 23nL of compounds dissolved in DMSO and positive control were transferred using a Pintool station (Wako, San Diego, CA). The assay plates were incubated at 37C and 5% CO2 for 17hr. For caspase-3/7 activity read, 4uL of Caspase-Glo 3/7 reagent (Promega Corporation, Madison, WI) was added to each well of the assay plates using Flying Reagent Dispenser (FRD, Aurora Discovery, San Diego, CA) and incubated the assay plates at room temperature for 30min. The luminescence signal was quantified using a ViewLux plate reader (Perkin Elmer, Shelton, CT).
% is scaled to controls: 0 for no effect and ±100 for the full control effect.

Compound	caspase activation
CCCCCCC(=O)c1ccccc1	-0.776%
O=c1[nH]c(=O)c2cn[nH]c2[nH]1	0.0857%
COC(=O)c1cc(Cl)c(NC(C)=O)cc1OC	-0.032% [at 42.5 µM]
O=C(CCBr)N1CCN(C(=O)CCBr)CC1	-0.356% [at 42.5 µM]
C=CCOC(=O)CCCCCCCC	0.441%
COC(=O)/C=C(\C)CCC=C(C)C	-0.0074%
CN(C)CCC[C@@]1(c2ccc(F)cc2)OCc2cc(C#N)ccc21	-0.61% [at 42.5 µM]
O=C(c1ccccc1)c1cccc(O)c1	-0.0361%
CCN(CC)CC	-3.07%
NS(=O)(=O)c1cc2c(cc1C(F)(F)F)NCNS2(=O)=O	0.0365% [at 42.5 µM]
Cc1ccccc1C#N	-1.46%
NNC(=O)CCCCC(=O)NN	-0.453%
CC1(C)C(=O)C(C)(C)C1=O	0.494%
O=C(O)CCCCCCCCCC(=O)O	-1.14%
Cc1ccc(O)c(C(=O)c2ccccc2)c1	0.126%
C[C@@H](CN1CC(=O)NC(=O)C1)N1CC(=O)NC(=O)C1	2.4% [at 42.5 µM]
CCCCN=C(N)N=C(N)N	0.0218% [at 42.5 µM]
COc1ccc2cc(CCC(C)=O)ccc2c1	-0.925% [at 42.5 µM]
CC(=O)/C=C/C=C1/C2CCC(C2)C1(C)C (stereo not given)	-0.0978% [at 42.5 µM]
N#CC1(N)CCCCC1	-1.16%

Compound	caspase activation
CCCCCCCCCCCCCCCC(=O)OC	1.29% [at 19 µM]
CC12CCCC=C1C(=O)OC2=O (stereo not given)	-1.94%
CCCc1ccc(O)c(OC)c1	-0.648%
Cc1ccc(OC(=O)CC(C)C)cc1	0.484%
Cc1ccccc1OCC(=O)O	-0.083%
C=CC(=O)CC	-0.795%
CC(C)=CCC/C(C)=C\C#N	0.0018%
CCCCC(CC)CCC(CC(C)C)OS(=O)(=O)O (stereo not given)	0.734%
O=C1CCCc2c(O)cccc21	0.979% [at 42.5 µM]
CC(=O)c1ccc2ccc3ccccc3c2c1	-2.8%
Cc1nc2ccc(Cl)cc2[nH]1	-2.88%
NNC(=O)OCc1ccccc1	-0.251%
COc1ccc(Cl)cc1C	-0.0233%
C=CCON/C(CCC)=C1\C(=O)CC(C)(C)C(C(=O)OC)=C1O	-0.0775%
C[C@]12C=CC(=O)C=C1[C@@H](F)C[C@@H]1[C@@H]2[C@@H](O)C[C@@]2(C)[C@H]1CC[C@]2(O)C(=O)CO	-1.74% [at 42.5 µM]
CCOC(=O)CC	-0.577%
CC(=O)Nc1ccc(S(=O)(=O)Nc2cc(C)on2)cc1	-0.719% [at 42.5 µM]
N=C(N)N1CCc2ccccc2C1	-1.31% [at 8.39 µM]
CCCCOCCCC	-0.594%
CC(=O)OC1CCC(C(C)(C)C)CC1 (stereo not given)	0.0814%
